# Source: PubChem BioAssay AID2314 (National Center for Advancing Translational Sciences (NCATS), 2010)
# Where “and” joins values, the source holds several entries; their conditions need not be identical. Equal entries are not always repeated. About 37,000 (12%) of roughly 300,000 compounds were called active. For the sample, actives were picked, then their nearest neighbours and some compounds at random. Unmarked numbers belong to inactive results. Rule as the data show it: active = max response mostly above about 13% (no sharp cut-off); inactive = mostly below about 14%.
# Experiment: Cycloheximide Counterscreen for Small Molecule Inhibitors of Shiga Toxin; also: read at 38.3 µM for the half of the compounds with a filed dose; 0% is about no effect
# Conditions: cell reporter, cycloheximide protein synthesis inhibition counterscreen; stronger effect = higher value
row,SMILES,max response
1,COc1ccccc1OCCOc1ccc(/C=C2\C(=N)N3N=C(C)SC3=NC2=O)cc1,-1.22%
2,Cc1cc(C(=O)OCC(=O)Nc2nnc(C(C)C)s2)c2ccccc2n1,-2.56%
3,Cc1cc(=O)n2nc(N3CCC(C(=O)Nc4c(F)c(F)c(F)c(F)c4F)CC3)sc2n1,4.09%
4,O=C(Nc1ccc2c(c1)C(=O)OC2)Nc1cccc2ccccc12,8.24%
5,COc1ccc(S(=O)(=O)/N=C2\C=C(NS(=O)(=O)c3ccccc3)C(=O)c3ccccc32)cc1,13.7%
6,CC(C)(COC(=O)Nc1ccccc1)COC(=O)Nc1ccccc1,19% (active)
7,C=CCn1c(=NC(=O)c2ccc(S(=O)(=O)N3CCCC3)cc2)sc2cc(NC(C)=O)ccc21,-4.67%
8,COc1ccc(CN(Cc2ccc(OC)cc2)C(=O)c2cccs2)cc1,4.04%
9,CC1CN(C(=S)SCC(=O)c2ccccc2)CC(C)O1 (stereo not given),34.8% (active)
10,CC(=O)Nc1ccc(CN2CCN(Cc3ccc(F)c(F)c3)C(CCO)C2)cc1 (stereo not given),-0.733%
11,CCNC(=O)COC(=O)CCNC(=O)c1cccc(C)c1,10.1%
12,COc1ccc2[nH]c(C(=O)Nc3ccccc3Cl)cc2c1,36.2% (active)
13,COc1ccc(OCC(O)CN(C)C(=O)C(C)Oc2ccccc2)cc1 (stereo not given),-1.78%
14,COc1ccc(N2CCN(C(=O)c3cccs3)CC2)cc1,20.7% (active)
15,CCOC(=O)c1c(NC(=S)NC(=O)/C=C/c2cccs2)sc(C)c1C,-0.873%
16,CCS(=O)(=O)n1nc(-c2ccccc2)nc1SCc1ccccc1,62.5% (active)
17,O=C(Cc1ccc(-c2ccccc2)cc1)NC(c1ccccc1)c1ccccc1,1.24%
18,CCCC[C@]12Cc3cc(OC)c(OC)cc3C(O1)C1=C(CC3(CCCCC3)OC1=O)O2,-1.97%
19,COc1cccc(/C=N\Nc2nncc(-c3ccccc3)n2)c1,6.58%
20,CCc1nn(CCCC(=O)Nc2ccc(C)c(C)c2)c(=O)c2cc3occc3n12,0.415%
21,CCC(C)(C)NC(=O)C(c1ccc(OC)cc1)N(C(=O)CCC(=O)Nc1cc(C)on1)c1ccc(OC)cc1OC (stereo not given),-1.05%
22,Cn1c(N)c(C(=O)COC(=O)C23CC4CC(CC(C4)C2)C3)c(=O)n(C)c1=O,-2.04%
23,Nc1nc(NC(=O)/C=C/c2ccccc2)nn1-c1ccccc1,-0.981%
24,CCOc1ccccc1NS(=O)(=O)c1c[nH]c(C(=O)OC)c1,-0.295%

row,SMILES,max response
1,Cc1ccc(C(=O)NNc2ncnc3ccccc23)cc1,37.5% (active)
2,O=C(CSc1nnc2c(n1)[nH]c1ccccc12)NC1CCCCC1,-2.06%
3,Cc1ccc(-c2nn(-c3ccccc3)cc2/C=C2\SC(=S)N(CCCCCC(=O)O)C2=O)o1,1.36%
4,CCOC(=O)c1c(S(=O)(=O)Nc2ccc(CN3CCC(C)CC3)cc2)c(C)n(C)c1C,-1.22%
5,CC(=O)Nc1c2c(nn1-c1ccc(C)cc1C)CS(=O)C2 (stereo not given),-1.87%
6,Cc1nn(CC(=O)NCC2CCCO2)c(=O)c2cc3ccccc3n12 (stereo not given),3.06%
7,COc1ccc(-c2cc3ccc(OCc4nn[nH]n4)cc3oc2=O)cc1,2.53%
8,CCn1c(SCC(=O)Nc2nc3ccc(OC)cc3s2)nnc1-c1ccoc1C,23.1% (active)
9,CCOC(=O)C1(Cc2cccc(OC)c2)CCN(Cc2csc(C(C)=O)c2)CC1,-2.31%
10,COC(=O)/C=C\C(=O)Nc1cccc([N+](=O)[O-])c1,58% (active)
11,O=C(NCCCN1CCOCC1)c1ccc2c(c1)N(Cc1cccc(F)c1)C(=O)c1ccccc1S2,-7.81%
12,Cc1ccc(-c2nc(SCC(=O)Nc3ccccc3OC(F)F)c3c(C)c(C(=O)O)sc3n2)cc1,-2.74%
13,Cc1ccc(-c2noc(CSc3nnc(-c4ccccc4)n3C)n2)cc1,-0.58%
14,N#Cc1ccsc1NC(=O)CN1CCN(S(=O)(=O)c2cc(Cl)ccc2Cl)CC1,-2.08%
15,COc1c(O)c2c(=O)cc(OC)c3c4c(OC)cc(=O)c5c(O)c(OC)c6c(c(c1C[C@@](C)(O)[C@H]6C(C)=O)c23)c54,2.19%
16,COCn1c(COc2ccccc2)nc2ccccc21,36.4% (active)
17,C=CCOc1ccccc1/C=N/NC(=O)Cc1ccccc1,9.84%
18,O=C(NCC(=O)N(c1ccccc1)C(C(=O)NCC1CCCO1)c1ccccc1)c1cccs1 (stereo not given),-2%
19,COc1ccc(Nc2ccc([N+](=O)[O-])cn2)cn1,-2.61%
20,CC(C)C(C(=O)NCc1ccco1)N(CC1CCCO1)C(=O)CNS(=O)(=O)c1ccc(F)cc1 (stereo not given),-6.69%
21,CCOc1cc(C)ccc1OCc1nnc(SCC(=O)Nc2cccc(C(=O)O)c2)n1-c1ccccc1,3.69%
22,CCN1C(=O)/C(=C2/Sc3ccccc3N2CCCS(=O)(=O)O)SC1=S,-1.1% and 2.76%
23,COCCNc1ccc(-c2n[nH]c(=O)c3ccccc23)cc1[N+](=O)[O-],-0.883%
24,C=CCn1c(CCNC(=O)c2cccs2)n[nH]c1=S,2.82%

row,SMILES,max response
1,Cn1c(CC(=O)Nc2ccccc2)nnc1SCC(=O)c1ccccc1,3.65%
2,Cn1c(=O)c([N+](=O)[O-])c(Oc2ccccc2)c2ccccc21,-2.35%
3,CCC(C)C(NC(=O)C1CCC(=O)N1C(=O)OCc1ccccc1)C(=O)NC(C(=O)N1CCCC1C(N)=O)C(C)CC (stereo not given),-2.75%
4,CCNS(=O)(=O)c1ccc(CCC(=O)N2CCN(c3ccc(OC)cc3)CC2)cc1,2.4%
5,Cc1cccc(N2CCN(C(=O)COCc3cc(-c4ccc5c(c4)OCO5)on3)CC2)c1C,13.7%
6,COc1ccc2c(c1)C(NS(=O)(=O)OCC(Cl)(Cl)Cl)CCC2 (stereo not given),0.921%
7,Oc1ccccc1C1=NN(c2ccccc2)C(c2ccccc2)C1 (stereo not given),49.1% (active)
8,O=C(NCCOc1cccnc1)c1ccc(OC2CCN(Cc3ccccn3)CC2)cc1,10.4%
9,CCS(=O)(=O)c1ccc2oc(SCC(=O)N3c4ccccc4CC3C)nc2c1 (stereo not given),-5.84%
10,COc1ccc(Nc2nc(-c3ccccc3)cs2)cc1,46.6% (active)
11,CCCCOc1ccc(-c2ncc(C(=O)OCC)c(N)n2)cc1,42.2% (active)
12,O=C(COC(=O)c1ccccc1C(=O)c1ccccc1)c1ccco1,8.15%
13,CCOc1ccccc1NC(=O)Cn1nnc(C(=O)NCc2cccs2)c1N,-7.84%
14,Cc1ccc(/C=N/NC(=O)CSc2ccccn2)o1,17.1%
15,COc1ccc(Cl)cc1-n1c(C)cc(C(=O)OCC(=O)N2CC(=O)Nc3ccccc32)c1C,0.969%
16,CCOc1ccc(S(=O)(=O)N2CCC(c3ccccc3)CC2)cc1C(=O)O,-3.04%
17,COc1ccc(C2c3[nH]c4ccccc4c3C[C@H]3C(=O)N(CC(C)C)CC(=O)N23)c(OC)c1 (stereo not given in full),-3.45%
18,CCc1nnc(NC(=O)/C=C/c2ccc(C)o2)s1,21.2% (active)
19,CC(NC(=O)c1cc2cc(Cl)ccc2oc1=N)c1ccccc1 (stereo not given),-1.94%
20,O=C(CN1C(=O)CC(c2ccccc2)=Nc2ccccc21)NC1CCCCC1,-1.57%
21,COc1ccc2[nH]c3c(C)c4cc[n+](C)cc4c(C)c3c2c1,-3.46%
22,COc1ccc(-c2cc(C(F)(F)F)nc(SCC(=O)Nc3ccc4c(c3)OCO4)n2)cc1OC,0.778%
23,Cc1ccc(NC(=O)CC(=O)Nc2ccc(C)cc2)cc1,-2.02%
24,Cn1nccc1NS(=O)(=O)c1ccc(F)cc1,162% (active)

row,SMILES,max response
1,CCOCCCNC(=S)Nc1ccc2nc(N3CCN(CC)CC3)cc(C)c2c1,-1.07%
2,COc1ccc(CC(=O)NCc2nnc(SCC(=O)Nc3ncc(C)s3)n2C)cc1,3.99%
3,Cc1c(Cl)cccc1NC(=S)NCc1ccc2c(c1)OCO2,-1.28%
4,COC(=O)c1ccc(C2C3=C(Nc4nnnn42)c2ccccc2OC3)cc1 (stereo not given),17.4% (active)
5,COc1cccc(OCCOc2cccc(/C=N/n3cnnc3)c2)c1,42.6% (active)
6,CCn1c(SCC(=O)c2ccc(Cl)s2)nnc1-c1cccs1,24.2% (active)
7,Cc1cc(NC(=O)COc2ccc(Cl)cc2Cl)n(CCC#N)n1,43.5% (active)
8,CCN1CCN(CC(=O)Nc2sc3c(c2C#N)CCC3)CC1,1.34%
9,Cc1ccc(COc2ccc(/C=N/NC(=O)CN3CCCCC3)cc2)cc1,32.7% (active)
10,COC(=O)C(C)Oc1ccc2c(c1)O/C(=C\c1cccc(Br)c1)C2=O (stereo not given),1.99%
11,Cc1ccc(S(=O)(=O)CC(=O)NC(C)c2ccccc2)cc1 (stereo not given),-0.898%
12,Cc1ccc(NC(=S)NC(=O)/C=C/c2ccc(Cl)cc2)cc1,8.42%
13,Cc1cc(C)cc(NC(=O)C2CCCN2S(=O)(=O)c2cccc3cccnc23)c1 (stereo not given),0.222%
14,COc1ccc(OC)c(-c2csc(NC(=O)C3=NNC(=O)CC3)n2)c1,9%
15,O=C(NCCCn1ccnc1)C1CCCN(S(=O)(=O)c2cc(Cl)ccc2Cl)C1 (stereo not given),-4.82%
16,CCCc1ccc(-c2c(C)sc(NC(=O)c3ccnn3C)c2C#N)cc1,-3.68%
17,O=C1CSC(=S)N1c1ccc(O)cc1,0.99%
18,COc1ccc2[nH]c(=O)c(CN(Cc3cccnc3)S(=O)(=O)c3ccccc3F)cc2c1,-2.1%
19,O=C(/C=C\c1ccc2c(c1)OCO2)NC1(C(=O)Nc2ccc3c(c2)OCCO3)CCCCC1,-4.38%
20,COc1cccc(N(C(=O)C2COc3ccccc3O2)C(C(=O)NC2CCCCC2)c2ccc(O)cc2)c1 (stereo not given),8.69%
21,O=C(CCN1c2ccccc2Sc2ccccc21)Nc1ccccc1,9.13%
22,Cc1ccc(N2CCN(C(=O)c3cccs3)CC2)c(C)c1,1.82%
23,CCn1cc(CN2CCC(n3nccc3NC(=O)CCCc3ccccc3)CC2)c(C)n1,-2.15%
